Compound activity from PubChem.
Sampled rows, rich in hits. Any-hit rate of the full collection: about 3.6%.
Pf apPOL block = Pf-apPOL inhibitors, biochemical, fluorescence. actives 0.25% (n = 210,000). inhibition, % at 10 µM. Plasmodium falciparum apicoplast DNA polymerase (apPOL). AID 1794808, 2022. Recombinant Pf-apPOL, molecular beacon fluorescence, 1.5 h
mHTT-CaM PPI inh = mutant huntingtin-calmodulin interaction inhibitors – biochemical, AlphaScreen, primary screen; P42858; inhibition, % at 15 µM; AlphaScreen His-mHTT/GST-CaM binding, luminescence; actives 3.6% (n = 190,000)
Target sequence (P42858 whole entry, looked up, change not shown): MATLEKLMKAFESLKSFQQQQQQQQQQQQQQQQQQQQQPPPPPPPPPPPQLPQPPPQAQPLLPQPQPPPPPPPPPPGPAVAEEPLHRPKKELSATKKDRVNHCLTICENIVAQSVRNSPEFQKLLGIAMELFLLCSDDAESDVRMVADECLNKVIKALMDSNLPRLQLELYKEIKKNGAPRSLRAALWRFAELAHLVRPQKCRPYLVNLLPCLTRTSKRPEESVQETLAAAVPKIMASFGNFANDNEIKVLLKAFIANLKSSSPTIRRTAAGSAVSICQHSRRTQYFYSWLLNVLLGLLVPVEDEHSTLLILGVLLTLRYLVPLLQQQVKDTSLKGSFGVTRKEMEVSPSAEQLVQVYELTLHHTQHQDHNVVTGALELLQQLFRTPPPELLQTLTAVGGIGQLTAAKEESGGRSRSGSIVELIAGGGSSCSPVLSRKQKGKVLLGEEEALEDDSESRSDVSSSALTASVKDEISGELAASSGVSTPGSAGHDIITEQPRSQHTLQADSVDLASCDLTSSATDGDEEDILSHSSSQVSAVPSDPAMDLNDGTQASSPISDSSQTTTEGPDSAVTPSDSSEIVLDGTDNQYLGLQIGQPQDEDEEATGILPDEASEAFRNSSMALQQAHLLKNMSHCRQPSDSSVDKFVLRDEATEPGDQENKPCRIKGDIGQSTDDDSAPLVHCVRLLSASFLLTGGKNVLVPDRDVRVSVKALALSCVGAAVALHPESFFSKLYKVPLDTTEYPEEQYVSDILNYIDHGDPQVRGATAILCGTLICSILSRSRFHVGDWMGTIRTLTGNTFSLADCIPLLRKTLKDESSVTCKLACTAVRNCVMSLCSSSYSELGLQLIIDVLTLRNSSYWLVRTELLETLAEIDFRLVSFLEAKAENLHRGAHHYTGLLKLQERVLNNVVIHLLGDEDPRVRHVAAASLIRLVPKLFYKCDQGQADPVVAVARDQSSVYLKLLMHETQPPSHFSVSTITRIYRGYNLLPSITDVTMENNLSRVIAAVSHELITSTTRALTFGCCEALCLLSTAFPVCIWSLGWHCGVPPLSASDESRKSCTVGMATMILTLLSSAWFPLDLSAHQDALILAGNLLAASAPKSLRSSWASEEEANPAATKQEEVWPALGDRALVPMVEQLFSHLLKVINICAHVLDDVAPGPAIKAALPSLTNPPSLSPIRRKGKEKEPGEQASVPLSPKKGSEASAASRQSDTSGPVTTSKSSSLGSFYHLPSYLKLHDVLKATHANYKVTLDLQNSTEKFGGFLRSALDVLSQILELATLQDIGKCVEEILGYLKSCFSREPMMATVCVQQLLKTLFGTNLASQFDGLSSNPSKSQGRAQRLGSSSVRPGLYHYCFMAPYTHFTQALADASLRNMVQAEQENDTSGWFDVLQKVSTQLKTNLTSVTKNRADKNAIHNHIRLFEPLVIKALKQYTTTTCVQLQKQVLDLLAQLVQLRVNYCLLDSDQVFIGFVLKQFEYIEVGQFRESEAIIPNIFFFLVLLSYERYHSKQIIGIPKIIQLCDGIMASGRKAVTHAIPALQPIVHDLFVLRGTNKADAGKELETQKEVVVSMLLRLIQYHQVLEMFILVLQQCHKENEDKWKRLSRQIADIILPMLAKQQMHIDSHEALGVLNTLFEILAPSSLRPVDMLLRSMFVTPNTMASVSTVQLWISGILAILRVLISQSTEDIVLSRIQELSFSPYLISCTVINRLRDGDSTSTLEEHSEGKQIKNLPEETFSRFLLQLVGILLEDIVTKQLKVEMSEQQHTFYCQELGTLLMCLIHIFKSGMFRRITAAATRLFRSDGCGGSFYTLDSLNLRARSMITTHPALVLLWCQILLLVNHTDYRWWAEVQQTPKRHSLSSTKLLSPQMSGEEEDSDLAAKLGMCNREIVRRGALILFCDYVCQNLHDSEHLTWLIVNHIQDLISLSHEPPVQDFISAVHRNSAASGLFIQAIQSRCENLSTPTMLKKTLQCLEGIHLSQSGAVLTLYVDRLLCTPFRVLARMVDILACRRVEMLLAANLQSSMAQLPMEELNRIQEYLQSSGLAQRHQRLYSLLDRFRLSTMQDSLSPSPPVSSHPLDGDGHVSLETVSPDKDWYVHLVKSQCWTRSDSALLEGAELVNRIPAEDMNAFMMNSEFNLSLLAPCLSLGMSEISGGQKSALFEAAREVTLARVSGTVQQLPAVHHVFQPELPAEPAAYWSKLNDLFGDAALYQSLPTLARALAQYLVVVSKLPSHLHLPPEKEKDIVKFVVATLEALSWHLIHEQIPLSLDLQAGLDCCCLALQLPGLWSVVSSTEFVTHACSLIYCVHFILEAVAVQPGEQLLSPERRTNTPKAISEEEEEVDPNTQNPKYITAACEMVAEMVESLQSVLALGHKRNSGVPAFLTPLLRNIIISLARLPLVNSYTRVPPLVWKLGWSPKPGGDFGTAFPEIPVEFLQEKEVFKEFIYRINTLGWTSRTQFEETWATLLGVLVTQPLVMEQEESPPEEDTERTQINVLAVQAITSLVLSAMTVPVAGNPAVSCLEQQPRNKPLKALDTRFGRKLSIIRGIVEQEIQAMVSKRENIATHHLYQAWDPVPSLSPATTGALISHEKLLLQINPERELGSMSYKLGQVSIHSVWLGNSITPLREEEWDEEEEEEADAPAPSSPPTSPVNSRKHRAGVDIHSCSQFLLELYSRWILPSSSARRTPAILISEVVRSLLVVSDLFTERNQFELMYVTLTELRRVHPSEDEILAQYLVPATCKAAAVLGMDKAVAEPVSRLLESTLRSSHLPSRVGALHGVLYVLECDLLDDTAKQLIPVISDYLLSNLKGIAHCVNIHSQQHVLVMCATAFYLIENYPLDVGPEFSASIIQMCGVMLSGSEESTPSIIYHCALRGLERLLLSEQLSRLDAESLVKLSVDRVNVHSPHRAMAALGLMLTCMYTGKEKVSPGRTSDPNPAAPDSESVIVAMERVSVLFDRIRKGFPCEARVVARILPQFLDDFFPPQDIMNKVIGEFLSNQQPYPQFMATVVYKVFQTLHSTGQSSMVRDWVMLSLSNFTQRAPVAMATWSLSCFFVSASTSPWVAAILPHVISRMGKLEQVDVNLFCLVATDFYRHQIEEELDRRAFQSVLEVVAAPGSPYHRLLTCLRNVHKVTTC
Each line names hits and unclear results; the compound was inactive in the other large screens; ! = repeats disagree. Rule as the data show it: active = inhibition above about 50%; inactive = the rest.

COc1cc(Cl)c(/C=C2/SC(=Nc3cccc(C(=O)O)c3)N(C)C2=O)cc1OC	none
Nc1ccc2nc(-c3ccccc3-c3nc4ccc(N)cc4[nH]3)[nH]c2c1	none
COCCn1cc2c3c(cccc31)CN(C(=O)c1ccc(OC)cc1C)CC2	mHTT-CaM PPI inh 51
CC1=NN(C(=O)CCCc2ccccc2)C(O)(c2ccc(Br)cc2)C1 (stereo not given)	mHTT-CaM PPI inh 58
COc1cc(C(CCN2CCOCC2)c2c(OC)cc(OC)c3c(C)cc(=O)oc23)cc(OC)c1OC (stereo not given)	none
CCN(CC)CCn1c(=N)n(CC(O)c2ccc(C)cc2)c2ccccc21 (stereo not given)	none
CC1=NN(C(=O)c2ccc(Cl)cc2)C(O)(c2ccc(Cl)cc2)C1 (stereo not given)	mHTT-CaM PPI inh 67.0
Oc1ccc(Cl)cc1C1=NC2(CCNCC2)NC(c2ccccc2O)C1 (stereo not given)	mHTT-CaM PPI inh 100.3
O=C1OC(c2ccccc2Cl)=N/C1=C\c1ccc(Cl)cc1	none
Cn1nc(-c2nc(-c3ccccc3)no2)c2c1CCN(C(=O)C(C)(C)C)C2	none
CNC(=O)C1CN(C(=O)c2ccc(C)cc2C)CC12CCCC2 (stereo not given)	none
CC1=C(C(=O)Nc2ccc(F)c(F)c2)C(c2ccccc2F)NC(=O)N1 (stereo not given)	none
CC(C)CC1C(=O)N(Cc2cn(Cc3ccco3)nn2)CCS(=O)(=O)N1Cc1ccc(-c2cccc(CO)c2)cc1 (stereo not given)	mHTT-CaM PPI inh 59.3
Cc1ccc(-n2nc3c(c2NC(=O)/C=C/c2ccccc2)CSC3)c(C)c1	none
COc1ccc(C(=O)N2CCCC(C)(C(=O)NCc3cccc(F)c3)C2)cc1 (stereo not given)	none
Cc1cc(C)c(S(=O)(=O)Nc2ncccc2C)c(C)c1	Pf apPOL block 99.6
COCCn1cc2c3c(cccc31)CN(C(=O)c1ccccn1)CC2	none
Cc1ccc(C(=O)N2CCC(Cc3nc4cccnc4n3C)C2)cn1 (stereo not given)	none
COc1cc(CN2CCN(c3cc(C)ccc3C)CC2)cc(I)c1O	mHTT-CaM PPI inh 85
CCC(=O)N1CCc2cc(N3CC(C(=O)Nc4ccccc4C(C)C)CC3=O)ccc21 (stereo not given)	none
COc1ccc(NC(=O)c2c(NC(=O)CNCc3ccco3)sc3c2CCC3)cc1	none
O=C1C(Nc2cc(F)cc(F)c2)=C(N2CCOCC2)C(=O)c2ccccc21	none
Cc1ccn2c(NC(=O)C3CCCC3)c(-c3ccccc3)nc2c1	none
COc1ccc(S(=O)(=O)Nc2ccccc2OC)cc1Br	none
O=S(=O)(c1ccc2nncn2c1)N(Cc1ccccc1Cl)c1ccccc1	none
Cc1cc(NCc2ccc([N+](=O)[O-])cc2)ccc1Br	mHTT-CaM PPI inh 57.5
CCc1cccc2c3c([nH]c12)CCC(NC(=O)C(C)CC)C3 (stereo not given)	none
CN1C(=O)C(=Cc2cn(Cc3ccccc3Cl)c3ccccc23)C(=O)N(C)C1=O	none
CCCN1C(=O)/C(=C\c2nc3ccccc3c(=O)[nH]2)c2cc(Br)ccc21	mHTT-CaM PPI inh 68.0
O=C(/C=C/c1ccccc1)Nc1c2c(nn1-c1ccc([N+](=O)[O-])cc1)CSC2	mHTT-CaM PPI inh 56
O=C(CSc1nccn1-c1cccc(Cl)c1)Nc1cccc(C(F)(F)F)c1	mHTT-CaM PPI inh 61
Cc1noc(-c2cccn2Cc2ccccc2F)n1	none
C/C=C(\C)CN1CCN(C/C=C/c2ccccc2)CC1	none
CC(=O)Oc1ccc2c(=O)c(Oc3ccccc3Br)c(C(F)(F)F)oc2c1	mHTT-CaM PPI inh 52
CCOc1ccc(C2=NC3(CCN(C(C)=O)CC3)NC(c3ccccc3O)C2)cc1 (stereo not given)	mHTT-CaM PPI inh 51.0
COc1cccc(-c2nc(C3CCN(C(=O)c4ccccc4)CC3)no2)c1	none
CC(C)(C)n1nc2c(c1-n1cccc1)CN(C(=O)c1ccc(=O)[nH]c1)C2	none
Cn1c2ccccc2n2c(C=O)c(-c3ccccc3)nc12	none
CCCNC(=O)C1CCCN(c2ncc(-c3ccccc3)cn2)C1 (stereo not given)	none
Cc1ccc(N2CCN(Cc3nc4ccccc4[nH]c3=O)CC2)cc1	none
O=C(Nc1cc(Cl)ccc1Cl)C1CC1c1ccccc1 (stereo not given)	none
Nc1cccc2ccc(-c3cnc4ccccc4c3)nc12	mHTT-CaM PPI inh 57.0
O=C(Cn1cnc([N+](=O)[O-])n1)Nc1cc(Oc2cccc(Cl)c2)cc([N+](=O)[O-])c1	mHTT-CaM PPI inh 62.0
c1ccc(-c2noc(-c3csnn3)n2)cc1	none (no result: mHTT-CaM PPI inh)
CCC(=O)N(C)Cc1cc(-c2cccc(OC)c2)on1	none
CCCCNS(=O)(=O)c1ccc2c(c1)C(=NO)c1cc(S(=O)(=O)NCCCC)ccc1-2	none
Cc1ccc(OCC(=O)Nc2ccc([N+](=O)[O-])cc2C)c(Br)c1	none
O=C(NNC(=O)c1cc2cc(Br)ccc2oc1=O)c1ccc(O)cc1O	Pf apPOL block 72.7, mHTT-CaM PPI inh 54.5
Cc1ccccc1CN1C(=O)/C(=C/C(=O)O)Sc2ccccc21	none
CC1C(=O)N(Cc2cn(CCC3OCCO3)nn2)CCS(=O)(=O)N1Cc1ccc(-c2cccc(CO)c2)cc1 (stereo not given)	none
Cc1cccc(C2CC(c3ccc(F)cc3)Nc3nc(N)nn32)c1 (stereo not given)	none
Cc1ccc(-c2ccc(CN3C(C(C)C)C(=O)N(Cc4cn(Cc5ccco5)nn4)CCS3(=O)=O)cc2)cc1 (stereo not given)	mHTT-CaM PPI inh 64.7
O=[N+]([O-])c1ccc(Cl)c(S(=O)(=O)Nc2ccc3oc4c(c3c2)CCCC4)c1	mHTT-CaM PPI inh 68
O=C(NC(c1ccc([N+](=O)[O-])cc1)c1cc(Cl)c2cccnc2c1O)c1cccnc1 (stereo not given)	mHTT-CaM PPI inh 53
CC1=C(C(=O)Nc2ccc(F)cc2)C(c2ccccn2)C2=C(CCCC2=O)N1 (stereo not given)	none
CCCn1cc(C2=CCN(S(=O)(=O)c3ccccc3C(=O)OC)CC2)c2cccnc21	none
O=C(CSc1ncc(-c2ccc([N+](=O)[O-])cc2)[nH]1)Nc1ccc(F)cc1	none
COc1cc(C)nc(Oc2ccc(OCC(N)=O)nn2)n1	none
Cc1ccc(-c2cc(O)cc3sc(=O)oc23)cc1	mHTT-CaM PPI inh 75
COc1cc(Br)c(Br)cc1N	none (no result: Pf apPOL block)
O=S(=O)(c1cccs1)n1nnc2ccccc21	mHTT-CaM PPI inh 84!
Cc1ccc(/C=N\N=C(/N)c2nonc2N)o1	none (no result: Pf apPOL block)
COc1ccc(N2C(=O)c3ccccc3NC2c2ccc3c(c2)OCO3)cc1 (stereo not given)	none
CCc1ccc(S(=O)(=O)NCCCN2CCN(c3ccccc3)CC2)s1	none
CC(=O)N1CCN(C(=O)c2cc3cn(C(C)C)cc3s2)CC1	none
CC(C)c1ccc(C=C2Oc3c(ccc(O)c3CN3CCN(CCO)CC3)C2=O)cc1	none
Clc1cccc(CN2CCc3nc(N4CCN(c5ncccn5)CC4)ncc3C2)c1	mHTT-CaM PPI inh 100
COc1ccc(F)cc1S(=O)(=O)N1CCc2c(nc(-c3ccc(F)cc3)[nH]c2=O)C1	none
Cc1ccc(N(Cc2ccc(C(=O)Nc3ccccc3C(N)=O)cc2)S(C)(=O)=O)cc1C	none
Cc1cc(C)c(C#N)c(SC/C=C/c2ccccc2)n1	none
Cn1c(=O)c(N2CCN(C(=O)COc3ccc(Cl)cc3)CC2)nc2ccncc21	none
Cc1ccccc1C(=O)NCCSc1c(C)[nH]c2ccccc12	none
CC(=O)N1CCC2(CC1)N=C(c1ccccc1O)CC(c1ccc(F)c(Cl)c1)N2 (stereo not given)	mHTT-CaM PPI inh 69.2
Cc1cccc(C2CC(c3ccc(Cl)cc3)Nc3nc(N)nn32)c1 (stereo not given)	mHTT-CaM PPI inh 56
CCc1ccc(-n2[nH]c3c(cnc4ccc(C(=O)NC5CCCC5)cc43)c2=O)cc1	none
CCOC(=O)c1c(C)noc1-c1csc(-c2cccc(C(F)(F)F)c2)n1	none (no result: mHTT-CaM PPI inh)
Cc1cc2nc(CN3CCN(c4cccc(Cl)c4)CC3)c(=O)[nH]c2cc1C	none
Cn1cc2c3c(cccc31)CN(C(=O)Cc1cccc(F)c1)CC2	mHTT-CaM PPI inh 53
